Bioassay records deposited in PubChem by National Center for Advancing Translational Sciences (NCATS).
Only some compounds are listed: those with a hit (about 21% of all), similar ones and a draw of the others.
Pf growth 48h: Primary qHTS for delayed death inhibitors of the malarial parasite plastid, 48 hour incubation; P. falciparum luciferase growth in erythrocytes, 48 h; Potency, µM (top dose mostly 28.7 µM), without a hit: at the highest dose activity change, negative = inhibition, actives largely listed as inhibitors; 310,000 tested, 5.9% active; AID 504832, 2011; further: potency means the concentration at half of the fitted maximal effect; on the % scale 0 is the no-effect control and ±100 the full control effect
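In quantitative HTS format, infected erythrocytes bearing luciferase-reporter parasites were treated for a single generation at 37 C. Luminescence after adding detection reagent served as the growth measure.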
Pf growth 96h: Primary qHTS for delayed death inhibitors of the malarial parasite plastid, 96 hour incubation; P. falciparum luciferase reporter growth, 96 h; Potency, µM (top dose mostly 28.7 µM), for inactives: at the top dose activity change, negative = inhibition, actives largely listed as inhibitors; 320,000 tested, 6.9% active; further: potency means the concentration at half of the fitted maximal effect; on the % scale 0 is the no-effect control and ±100 the full control effect
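96 h incubation, 37 C, 5% CO2, of luciferase-reporter P. falciparum-infected RBCs (2% hematocrit, 0.05% parasitemia final) with test compounds; endpoint luminescence.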
CHX counter: Cycloheximide Counterscreen for Small Molecule Inhibitors of Shiga Toxin | cell reporter, cycloheximide protein synthesis inhibition counterscreen | max response, % | 300,000 tested, 12% active; in the data active means max response mostly above about 13%, no sharp cut-off; inactive means mostly below about 14%; further: read at 38.3 µM for the half of the compounds with a filed dose; 0% is about no effect
HCV inhibitor: qHTS Assay for Inhibitors of Hepatitis C Virus (HCV); Huh7.5.1 HCVcc-Cre infection, luciferase reporter, 44 h; Potency, µM (highest dose often 41.8 µM), inactives show at the top dose activity change, negative = inhibition, most hits filed as inhibitors; 340,000 tested, 3.4% active; AID 651820, 2012; further: potency means the concentration at half of the fitted maximal effect; on the % scale 0 is the no-effect control and ±100 the full control effect
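Reporter virus HCVcc-Cre (~0.5 moi) infects cells exposed to compound; seeding density 1,000 cells/well with 4 h settling beforehand. Luminescence, 15 sec read, taken 44 h post-infection following a 15 min RT substrate incubation.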
Shiga toxin inh: A qHTS for Small Molecule Inhibitors of Shiga Toxin | 290,000 tested, 9.2% active | inhibition, % at 38.7 µM | AID 2315, 2010 | Vero cells, Shiga toxin protein synthesis inhibition reporter; in the data active means inhibition mostly above about 28%, no sharp cut-off; inactive means mostly below about 43%; further: 0% is about no effect
AMA1-RON2 inh: qHTS for Inhibitors of AMA1-RON; Towards Development of Antimalarial Drug Lead: Primary Screen; AlphaScreen AMA1-biotinylated RON2 peptide binding; Potency, µM (highest dose often 58.2 µM), without a hit: at the highest dose activity change, negative = inhibition, hits mostly inhibitors; 360,000 tested, 0.2% active;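 further: potency means the concentration at half of the fitted maximal effect; 0% = vehicle wells and -100% = peptide control; nearly all actives have a fitted effect of over 45% in size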
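AMA1 (3D7) with his tag at 25 nM final met compounds first, then biotinylated RON2 peptide at 25 nM; detection used donor plus acceptor beads, 10 µg/mL apiece, read by AlphaScreen after 30 min at room temperature.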
* marks the source's active call; other numbers are inactive results; ? = inconclusive; . = no result given; [ ] = remark or other dose. Unless noted, the call rests on the fitted dose curve; in most records, active means well fitted curve in the direction sought with a large enough effect; inconclusive means small, poorly fitted or top-dose-only effect, or another doubt; inactive means no such curve, though single readings can be large; an effect the other way counts as inactive or inconclusive.

SMILES	Pf growth 48h	Pf growth 96h	CHX counter	HCV inhibitor	Shiga toxin inh	AMA1-RON2 inh
O=C(C1CCN(S(=O)(=O)c2cccs2)CC1)N1CCc2ccccc2C1	-6.3%	-7.9%	2.8	-22.3%	32.5	0.4%
C[n+]1ccccc1COc1ccc(C(C)(C)C)cc1	?	0.37µM*	-3.5	?	-10.0	0.9%
CCOC(=O)N1CCN(C(=O)CNC(=O)c2nn(-c3ccc(OC)cc3OC)c(=O)c3ccccc23)CC1	?	1.04µM*	24.7*	-15.8%	31.5*	-4.4%
COc1ccc(CN(C)CC(=O)Nc2ccccc2C(=O)NC2CC2)cc1	?	-24.7%	.	15.5%	.	56.5%
CC(C)(C)CC(=O)Nc1nn[nH]n1	2.8%	3.0%	-3.9	31.4%	-5.2	-5.1%
O=C(CCc1nnc2ccc(NCc3ccccc3)nn12)NC1CCCCC1	7.7%	11.7µM*	2.1	13.4%	7.3	5.2%
CN(CCOc1ccccc1)CC(=O)Nc1ccc(Br)cc1F	46.1%	56.4%	-1.6	3.7%	-4.7	16.1%
CCCCCCCNC(=O)C1(CC2CC(c3ccc(Cl)cc3)=NO2)CCN(C(=O)C2(C)CC2)CC1 (centres undefined)	?	?	-0.8	-3.2%	5.4	-6.2%
O=S(=O)(c1ccc(F)cc1)N1CCN(CC(O)COc2ccccc2F)CC1 (centres undefined)	5.1%	-4.3%	4.2	2.8%	-4.7	?
COc1ccc(C(=O)Nc2cc(-c3ccccc3)nn2-c2ccccc2F)cc1	?	?	.	?	.	43.4%
CCn1c(NC(C)=O)nc2ccccc21	18.5%	?	-3.3	11.8%	-3.0	43.4%
NC(=S)n1[nH]c(-c2ccc([N+](=O)[O-])cc2)c(N=Nc2ccc(Cl)cc2)c1=O	?	8.9%	-1.3	6.31µM*	18.8	-1.0%
COc1ccc(CNC(=O)CSc2nnc3c(n2)[nH]c2ccc(OC)cc23)cc1	21.3%	6.3%	-1.4	-3.6%	19.5	23.9%
Cc1ccc(/C=C(\C#N)C(=O)NCc2ccco2)o1	105.0%	0.2%	42.7*	1.7%	65.6*	-1.3%
O=c1c2c3c(sc2nc(NCCO)n1Cc1ccco1)CCCCC3	10.9%	-25.7%	14.2*	-11.2%	18.9	-13.0%
CC1CC(C)CN(CCCNC(=O)C2CCC(=O)N2C2CCCC2)C1 (centres undefined)	51.0%	10.4µM*	-5.2	14.9%	16.4	18.2%
Cc1sc(NC(=O)c2ccco2)c(C(c2ccncc2)N2CCOCC2)c1C (centres undefined)	10.4µM*	?	-1.6	1.6%	-11.7	-11.6%
Cc1ccc(F)c(NC(=O)/C(C#N)=C(\O)c2ccc(C(C)(C)C)cc2)c1	60.8%	46.1%	27.9	17.5%	39.4	-2.8%
O=C(CSC1=NCCS1)N1CCc2ccccc21	134.5%	?	41.1*	-9.2%	178.3*	?
O=S(=O)(NCC(c1ccco1)N1CCCCC1)c1cccc(C(F)(F)F)c1 (centres undefined)	?	7.38µM*	.	?	.	-3.2%
CNc1c(NC(=O)c2ccc3c(c2)OCO3)c(=O)oc2ccccc12	-2.7%	-4.8%	7.1	8.0%	1.8	11.7%
O=C(CN1CCN(c2ccc(O)cc2)CC1)Nc1cc(S(=O)(=O)N2CCCCC2)ccc1Cl	-29.3%	9.28µM*	0.8	10µM*	-7.5	-25.8%
Cc1ccc(NC(=O)c2ncn(CC(=O)NCC(C)c3ccccc3)n2)cc1C (centres undefined)	.	.	.	17.0%	.	-0.6%
COc1ccc(C(C)=O)cc1CSc1ccc2c(c1)OCCO2	-10.1%	-16.4%	15.5	-14.3%	27.6	10.4%
COc1ccc(OCc2cc(C(=O)NC(C)Cc3cccnc3)no2)c(Cl)c1 (centres undefined)	-6.2%	-21.8%	27.0*	?	38.0	6.1%
SMILES	Pf growth 48h	Pf growth 96h	CHX counter	HCV inhibitor	Shiga toxin inh	AMA1-RON2 inh
O=C(C[n+]1cc(-c2ccc(F)cc2)n2c1CCC2)OCc1ccccc1	14.2%	10.0%	3.3	13.0%	-3.4	-1.5%
O=C(NNC(=O)c1ccc(Cl)cc1Cl)c1csc(-c2cccnc2)n1	49.2%	8.3%	19.4*	-3.3%	22.2	52.5%
CSc1ccccc1-c1nnc(-c2ccccc2)o1	151.5%	101.1%	59.2*	8.91µM*	94.8*	7.1%
C1=C(c2ccccc2)Nc2ncnn2C1c1ccccc1 (centres undefined)	.	.	.	-1.2%	.	14.3%
Cc1ccc(OCCN(C)C(=O)C2CCC(=O)N(CC3CCCCC3)C2)cc1 (centres undefined)	?	?	-3.1	?	10.1	-0.7%
O=C(CNC(=S)NC(=O)c1cccc([N+](=O)[O-])c1)c1ccccc1	32.0%	10.4µM*	4.4	-10.2%	-4.9	99.0%
O=C(NCc1ccccc1F)C1CCCN(C(=O)Nc2ccccc2)C1 (centres undefined)	-7.4%	14.1%	5.5	-0.2%	7.4	4.6%
O=C(OCC(=O)N1CCCc2ccccc21)c1c(F)cccc1F	39.3%	-8.1%	.	?	.	-9.4%
COc1ccc(Nc2nc(-c3ccccc3F)nc3ccccc23)cc1OC	?	?	10.9	25.1µM*	-12.6	-8.0%
COc1ccc2nc3n(c(=O)c2c1)-c1ccc(Cl)cc1C(=O)NC3Cc1ccc(O)cc1 (centres undefined)	.	.	.	?	.	16.3%
COc1ccc(CN2CCNC(=O)C2CC(=O)NCCc2cnccn2)cc1C (centres undefined)	0.0%	14.7µM*	-0.7	18.5%	-11.3	10.0%
COc1ccccc1C#CC1=CC(=O)C[C@H](c2ccc(F)cc2)C1	.	.	.	.	.	-19.4%
Cc1c(CCC(=O)NCCC(=O)O)c(=O)oc2c(C)c3oc4c(c3cc12)CCCC4	-10.2%	20.3%	6.1	2.3%	30.4	0.0%
CCOC(=O)c1oc2ccc(CNCCO)c(Cl)c2c1C	58.1%	?	40.2*	-3.3%	82.0*	-9.3%
Cc1cc(-n2c(C)cc(C(=O)CN3C(=O)NC4(CCCCC4)C3=O)c2C)no1	13.1µM*	19.5%	9.7*	-28.8%	10.6	-14.7%
COc1cc(OC)cc(C(=O)Oc2ccc(/C=N/Nc3nc4ccccc4s3)cc2OC)c1	-32.3%	-100.7%	48.3*	?	123.9*	65.7%
COc1ccc(NC(=O)C2CC(c3ccccc3Cl)=NO2)cc1 (centres undefined)	36.0%	-24.2%	13.6*	6.8%	29.6	-8.8%
COc1cccc(C2c3[nH]c4ccccc4c3C[C@H]3C(=O)N(c4ccccc4C(=O)N4CCCC4C(=O)O)C(=O)N23)c1 (some centres undefined)	?	?	-0.2	11.2%	-3.8	1.7%
COc1ccc(C2CC(c3c(-c4ccccc4)c4cc(Cl)ccc4[nH]c3=O)=NN2S(C)(=O)=O)cc1 (centres undefined)	?	.	-4.2	8.2%	-19.7	1.9%
CCOC(=O)Cc1csc(NC(=O)/C=C/c2ccc(Cl)cc2)n1	52.3%	?	23.3*	11.2µM*	59.3*	-2.3%
CC(C)C[C@@H]1Cc2[nH]c(=S)[nH]c(=O)c2[C@H](CCc2ccccc2)O1	.	.	.	.	.	8.9%
COc1ccc(C2(C)NC(=O)N(CC(=O)NCC(=O)Nc3ccc(F)c(F)c3F)C2=O)cc1OC (centres undefined)	.	.	.	12.2%	.	-6.5%
